How the values were obtained:
Test in all cases: log2 ratio of Biotin-Ahx-Ub-VS probe labelling (fragment/DMSO); higher = less target engagement (more negative = stronger competition), active = hit call of the paper (q ≤ 0.05, log2 ratio ≤ -1)
Conditions in all cases: compound concentration: 200 uM; treatment time: 3 h
USP42 = target: T1, USP42 (UniProt Q9H9J4)
T1 sequence (whole entry): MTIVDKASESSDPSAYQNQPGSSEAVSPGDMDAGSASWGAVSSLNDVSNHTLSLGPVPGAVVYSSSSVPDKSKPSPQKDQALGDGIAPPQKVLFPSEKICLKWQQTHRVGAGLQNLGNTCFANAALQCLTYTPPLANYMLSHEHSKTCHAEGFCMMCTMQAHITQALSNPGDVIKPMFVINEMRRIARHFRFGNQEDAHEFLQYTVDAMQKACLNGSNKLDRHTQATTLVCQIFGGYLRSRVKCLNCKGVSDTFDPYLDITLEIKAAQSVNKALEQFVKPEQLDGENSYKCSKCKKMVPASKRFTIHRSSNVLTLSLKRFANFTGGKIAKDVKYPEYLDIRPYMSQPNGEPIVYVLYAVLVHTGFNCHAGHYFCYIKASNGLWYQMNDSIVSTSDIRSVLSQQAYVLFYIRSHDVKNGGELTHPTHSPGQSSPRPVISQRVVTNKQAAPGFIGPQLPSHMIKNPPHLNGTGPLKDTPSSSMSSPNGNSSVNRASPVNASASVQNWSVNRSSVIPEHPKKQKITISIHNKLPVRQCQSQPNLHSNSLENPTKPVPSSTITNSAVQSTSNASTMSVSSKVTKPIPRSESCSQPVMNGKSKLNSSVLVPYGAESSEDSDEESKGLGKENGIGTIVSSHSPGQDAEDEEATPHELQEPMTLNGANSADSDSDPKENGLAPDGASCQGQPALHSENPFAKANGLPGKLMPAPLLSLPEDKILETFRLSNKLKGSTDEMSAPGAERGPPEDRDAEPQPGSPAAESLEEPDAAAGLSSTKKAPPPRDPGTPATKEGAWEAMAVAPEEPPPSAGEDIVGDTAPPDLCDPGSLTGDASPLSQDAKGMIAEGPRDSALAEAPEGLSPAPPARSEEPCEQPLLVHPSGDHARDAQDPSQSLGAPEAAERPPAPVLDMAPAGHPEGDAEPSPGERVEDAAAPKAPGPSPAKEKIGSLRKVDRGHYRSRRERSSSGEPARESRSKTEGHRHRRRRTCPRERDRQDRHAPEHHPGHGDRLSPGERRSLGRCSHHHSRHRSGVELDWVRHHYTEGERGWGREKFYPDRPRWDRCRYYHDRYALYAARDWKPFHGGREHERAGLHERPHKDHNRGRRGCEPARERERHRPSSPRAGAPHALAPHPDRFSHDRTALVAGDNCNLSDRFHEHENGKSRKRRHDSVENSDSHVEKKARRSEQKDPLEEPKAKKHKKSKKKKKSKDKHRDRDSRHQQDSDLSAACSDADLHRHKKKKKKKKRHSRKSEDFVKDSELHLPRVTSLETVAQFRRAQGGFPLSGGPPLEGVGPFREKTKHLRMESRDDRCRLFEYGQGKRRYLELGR
Procedure, shortened: (§1)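 The table lists average log2 ratios of fragment over vehicle, from an unpaired t-test on global-median-normalised Spectronaut label-free quantities. Proteins with ≥2 unique peptides were used. Samples were HEK293T lysate (495 µg) treated in triplicate with fragment at 200 µM or vehicle for 3 h, then with Biotin-Ahx-Ub-VS (0.5 µM final) for 1 h, with labelled DUBs NeutrAvidin-enriched and run by diaPASEF LC-MS/MS.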

USP46 = USP46 (UniProt P62068)
Sequence of USP46 (P62068 whole entry): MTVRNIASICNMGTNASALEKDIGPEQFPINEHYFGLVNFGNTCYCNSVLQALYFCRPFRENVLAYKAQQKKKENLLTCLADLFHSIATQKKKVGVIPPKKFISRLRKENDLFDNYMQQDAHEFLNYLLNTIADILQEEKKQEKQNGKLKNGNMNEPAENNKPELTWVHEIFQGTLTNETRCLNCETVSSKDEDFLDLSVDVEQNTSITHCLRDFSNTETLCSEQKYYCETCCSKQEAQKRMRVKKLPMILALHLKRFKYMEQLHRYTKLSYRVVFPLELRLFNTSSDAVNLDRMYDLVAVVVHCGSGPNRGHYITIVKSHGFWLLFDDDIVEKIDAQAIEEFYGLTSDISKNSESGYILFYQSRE
Procedure, shortened: as §1

USP47 = target: T2, USP47 (UniProt Q96K76)
T2 sequence (whole entry): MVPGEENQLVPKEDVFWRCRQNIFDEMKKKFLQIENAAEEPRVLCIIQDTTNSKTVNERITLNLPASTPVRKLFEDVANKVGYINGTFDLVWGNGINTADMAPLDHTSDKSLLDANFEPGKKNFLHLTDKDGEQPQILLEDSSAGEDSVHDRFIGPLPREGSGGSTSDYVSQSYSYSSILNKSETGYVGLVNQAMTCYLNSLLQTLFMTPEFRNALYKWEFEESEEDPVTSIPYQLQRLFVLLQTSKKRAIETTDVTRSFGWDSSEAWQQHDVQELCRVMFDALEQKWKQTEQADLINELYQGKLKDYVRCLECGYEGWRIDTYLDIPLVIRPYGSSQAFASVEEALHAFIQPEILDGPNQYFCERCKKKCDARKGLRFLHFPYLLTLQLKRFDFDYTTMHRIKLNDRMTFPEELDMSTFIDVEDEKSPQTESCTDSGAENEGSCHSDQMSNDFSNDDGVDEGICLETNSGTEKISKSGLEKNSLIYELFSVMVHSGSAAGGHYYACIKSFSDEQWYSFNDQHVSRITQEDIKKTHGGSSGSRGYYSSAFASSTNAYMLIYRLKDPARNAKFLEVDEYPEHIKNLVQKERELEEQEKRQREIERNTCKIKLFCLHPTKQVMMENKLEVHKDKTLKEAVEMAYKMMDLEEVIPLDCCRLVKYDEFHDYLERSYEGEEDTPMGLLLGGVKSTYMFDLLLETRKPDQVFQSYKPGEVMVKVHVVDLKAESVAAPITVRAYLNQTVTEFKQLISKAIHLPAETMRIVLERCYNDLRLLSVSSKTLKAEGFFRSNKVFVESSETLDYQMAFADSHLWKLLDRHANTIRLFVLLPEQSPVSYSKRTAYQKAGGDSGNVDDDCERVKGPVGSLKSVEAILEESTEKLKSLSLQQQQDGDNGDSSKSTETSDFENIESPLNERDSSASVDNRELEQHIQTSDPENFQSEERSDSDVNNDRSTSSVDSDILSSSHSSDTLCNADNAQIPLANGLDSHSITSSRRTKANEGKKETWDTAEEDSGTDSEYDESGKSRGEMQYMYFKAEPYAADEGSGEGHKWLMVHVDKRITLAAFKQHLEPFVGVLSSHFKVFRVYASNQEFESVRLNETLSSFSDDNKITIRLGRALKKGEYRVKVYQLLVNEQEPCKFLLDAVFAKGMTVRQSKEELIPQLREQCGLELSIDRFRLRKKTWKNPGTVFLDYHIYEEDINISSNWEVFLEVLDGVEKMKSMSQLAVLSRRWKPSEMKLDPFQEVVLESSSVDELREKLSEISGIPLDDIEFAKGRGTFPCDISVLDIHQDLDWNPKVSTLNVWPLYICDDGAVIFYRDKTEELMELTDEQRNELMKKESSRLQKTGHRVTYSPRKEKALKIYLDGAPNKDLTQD
Procedure, shortened: as §1

USP48 = target: T3, USP48 (UniProt Q86UV5)
T3 sequence (whole entry): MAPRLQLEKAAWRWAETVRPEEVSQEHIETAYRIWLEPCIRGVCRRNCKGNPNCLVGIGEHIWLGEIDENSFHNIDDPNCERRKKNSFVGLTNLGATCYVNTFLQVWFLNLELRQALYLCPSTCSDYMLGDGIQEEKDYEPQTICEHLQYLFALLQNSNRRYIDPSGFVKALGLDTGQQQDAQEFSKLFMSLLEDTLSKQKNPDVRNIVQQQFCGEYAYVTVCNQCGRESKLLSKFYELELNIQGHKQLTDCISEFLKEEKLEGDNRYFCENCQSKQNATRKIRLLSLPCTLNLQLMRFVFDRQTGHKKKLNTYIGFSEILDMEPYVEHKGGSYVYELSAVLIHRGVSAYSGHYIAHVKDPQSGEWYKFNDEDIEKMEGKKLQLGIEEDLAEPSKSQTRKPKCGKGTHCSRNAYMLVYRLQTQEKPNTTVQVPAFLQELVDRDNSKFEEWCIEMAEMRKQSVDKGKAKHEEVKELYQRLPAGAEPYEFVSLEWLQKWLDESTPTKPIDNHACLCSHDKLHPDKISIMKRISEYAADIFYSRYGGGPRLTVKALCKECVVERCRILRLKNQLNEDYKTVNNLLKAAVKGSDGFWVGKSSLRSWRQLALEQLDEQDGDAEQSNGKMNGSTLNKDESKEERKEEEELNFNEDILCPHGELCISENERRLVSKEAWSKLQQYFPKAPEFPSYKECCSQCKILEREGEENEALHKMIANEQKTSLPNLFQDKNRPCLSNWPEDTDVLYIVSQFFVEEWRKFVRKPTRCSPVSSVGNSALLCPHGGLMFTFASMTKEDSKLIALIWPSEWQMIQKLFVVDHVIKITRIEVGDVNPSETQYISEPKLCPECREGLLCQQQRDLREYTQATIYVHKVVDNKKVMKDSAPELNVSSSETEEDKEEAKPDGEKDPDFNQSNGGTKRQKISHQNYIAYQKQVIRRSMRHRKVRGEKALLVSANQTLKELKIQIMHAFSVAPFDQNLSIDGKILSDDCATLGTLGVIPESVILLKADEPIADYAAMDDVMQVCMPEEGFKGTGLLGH
Procedure, shortened: as §1

USP5 = target: T4, USP5 (UniProt P45974)
T4 sequence (whole entry): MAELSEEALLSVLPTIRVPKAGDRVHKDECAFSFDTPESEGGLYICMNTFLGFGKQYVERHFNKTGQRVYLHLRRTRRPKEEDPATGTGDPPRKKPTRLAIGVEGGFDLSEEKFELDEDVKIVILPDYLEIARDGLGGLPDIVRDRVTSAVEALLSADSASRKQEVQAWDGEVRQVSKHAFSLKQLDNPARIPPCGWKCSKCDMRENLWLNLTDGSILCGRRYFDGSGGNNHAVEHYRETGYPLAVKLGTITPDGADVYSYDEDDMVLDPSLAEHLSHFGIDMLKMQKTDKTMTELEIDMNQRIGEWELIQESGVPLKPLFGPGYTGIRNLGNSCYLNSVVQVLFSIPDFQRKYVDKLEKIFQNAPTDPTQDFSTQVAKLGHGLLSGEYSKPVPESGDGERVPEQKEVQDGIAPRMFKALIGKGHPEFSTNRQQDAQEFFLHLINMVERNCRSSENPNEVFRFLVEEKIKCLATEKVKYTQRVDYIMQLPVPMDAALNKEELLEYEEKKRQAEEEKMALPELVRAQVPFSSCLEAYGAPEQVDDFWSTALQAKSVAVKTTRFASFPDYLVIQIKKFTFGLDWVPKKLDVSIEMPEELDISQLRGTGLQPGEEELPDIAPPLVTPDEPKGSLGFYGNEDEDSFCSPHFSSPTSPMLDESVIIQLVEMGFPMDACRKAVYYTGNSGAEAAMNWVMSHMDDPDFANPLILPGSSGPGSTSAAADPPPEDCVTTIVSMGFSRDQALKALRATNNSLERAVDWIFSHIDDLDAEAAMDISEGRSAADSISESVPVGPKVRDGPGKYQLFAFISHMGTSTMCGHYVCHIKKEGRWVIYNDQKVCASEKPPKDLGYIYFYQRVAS
Procedure, shortened: as §1

USP54 = USP54 (UniProt Q70EL1)
Procedure, shortened: as §1

USP7 = USP7 (UniProt Q93009)
Sequence of USP7 (Q93009 whole entry, looked up): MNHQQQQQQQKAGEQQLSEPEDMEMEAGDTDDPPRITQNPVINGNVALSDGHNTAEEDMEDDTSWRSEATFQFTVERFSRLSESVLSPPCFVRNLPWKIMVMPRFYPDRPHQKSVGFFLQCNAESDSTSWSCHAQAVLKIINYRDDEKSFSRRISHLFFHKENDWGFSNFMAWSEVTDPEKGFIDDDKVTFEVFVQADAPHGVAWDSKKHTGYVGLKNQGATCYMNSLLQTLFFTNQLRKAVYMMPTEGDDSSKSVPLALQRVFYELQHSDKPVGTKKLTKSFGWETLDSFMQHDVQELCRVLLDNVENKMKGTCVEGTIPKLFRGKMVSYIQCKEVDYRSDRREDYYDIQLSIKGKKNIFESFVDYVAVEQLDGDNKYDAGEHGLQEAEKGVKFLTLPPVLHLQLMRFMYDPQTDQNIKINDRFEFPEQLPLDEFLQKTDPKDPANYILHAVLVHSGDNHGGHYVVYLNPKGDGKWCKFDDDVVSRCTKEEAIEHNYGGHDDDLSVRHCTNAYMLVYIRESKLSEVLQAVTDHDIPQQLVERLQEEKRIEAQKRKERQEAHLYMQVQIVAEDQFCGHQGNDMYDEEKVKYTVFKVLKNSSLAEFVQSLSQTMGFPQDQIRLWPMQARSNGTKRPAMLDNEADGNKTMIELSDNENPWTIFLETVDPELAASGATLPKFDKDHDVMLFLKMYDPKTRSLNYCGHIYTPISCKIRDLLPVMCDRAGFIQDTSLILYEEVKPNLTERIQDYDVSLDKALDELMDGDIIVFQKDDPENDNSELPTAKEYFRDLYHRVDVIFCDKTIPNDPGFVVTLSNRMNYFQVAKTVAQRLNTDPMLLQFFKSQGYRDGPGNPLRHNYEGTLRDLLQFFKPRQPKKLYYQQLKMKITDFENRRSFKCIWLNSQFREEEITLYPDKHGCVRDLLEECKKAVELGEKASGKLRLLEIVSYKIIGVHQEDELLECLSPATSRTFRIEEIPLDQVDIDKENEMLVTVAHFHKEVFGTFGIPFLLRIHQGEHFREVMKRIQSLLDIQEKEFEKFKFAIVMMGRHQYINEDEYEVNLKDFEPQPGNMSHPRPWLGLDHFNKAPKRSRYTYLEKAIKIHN
Procedure, shortened: as §1

USP8 = target: T5, USP8 (UniProt P40818)
T5 sequence (whole entry): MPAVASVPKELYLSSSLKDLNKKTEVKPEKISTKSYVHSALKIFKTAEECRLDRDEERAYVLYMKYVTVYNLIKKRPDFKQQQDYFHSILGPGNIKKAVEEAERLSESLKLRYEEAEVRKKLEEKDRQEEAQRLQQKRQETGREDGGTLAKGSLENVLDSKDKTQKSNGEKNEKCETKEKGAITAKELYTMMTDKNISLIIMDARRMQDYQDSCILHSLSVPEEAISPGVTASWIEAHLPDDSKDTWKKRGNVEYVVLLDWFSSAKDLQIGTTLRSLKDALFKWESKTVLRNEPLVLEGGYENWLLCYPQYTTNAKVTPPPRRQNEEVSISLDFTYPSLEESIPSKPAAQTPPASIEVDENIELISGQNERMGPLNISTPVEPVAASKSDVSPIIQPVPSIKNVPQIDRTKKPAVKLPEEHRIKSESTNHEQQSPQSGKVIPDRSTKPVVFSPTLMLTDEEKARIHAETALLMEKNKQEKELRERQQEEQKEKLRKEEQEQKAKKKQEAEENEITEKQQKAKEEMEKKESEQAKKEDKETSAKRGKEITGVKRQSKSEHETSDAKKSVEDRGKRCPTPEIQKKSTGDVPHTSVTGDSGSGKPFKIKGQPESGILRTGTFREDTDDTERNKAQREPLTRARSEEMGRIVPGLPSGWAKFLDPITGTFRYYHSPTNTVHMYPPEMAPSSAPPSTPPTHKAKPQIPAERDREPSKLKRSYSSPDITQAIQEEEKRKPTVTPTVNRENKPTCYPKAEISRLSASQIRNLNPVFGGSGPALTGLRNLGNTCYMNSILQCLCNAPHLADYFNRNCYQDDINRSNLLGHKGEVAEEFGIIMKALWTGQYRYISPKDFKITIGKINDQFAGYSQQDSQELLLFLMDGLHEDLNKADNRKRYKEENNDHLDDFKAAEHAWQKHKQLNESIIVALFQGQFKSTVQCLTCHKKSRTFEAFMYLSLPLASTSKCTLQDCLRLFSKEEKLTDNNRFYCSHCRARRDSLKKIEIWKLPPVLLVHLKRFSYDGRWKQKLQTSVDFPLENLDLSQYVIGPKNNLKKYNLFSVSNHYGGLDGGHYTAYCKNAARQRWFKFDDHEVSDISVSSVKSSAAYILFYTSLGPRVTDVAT
Procedure, shortened: as §1

USP9X = USP9X (UniProt Q93008)
Sequence of USP9X (Q93008 whole entry): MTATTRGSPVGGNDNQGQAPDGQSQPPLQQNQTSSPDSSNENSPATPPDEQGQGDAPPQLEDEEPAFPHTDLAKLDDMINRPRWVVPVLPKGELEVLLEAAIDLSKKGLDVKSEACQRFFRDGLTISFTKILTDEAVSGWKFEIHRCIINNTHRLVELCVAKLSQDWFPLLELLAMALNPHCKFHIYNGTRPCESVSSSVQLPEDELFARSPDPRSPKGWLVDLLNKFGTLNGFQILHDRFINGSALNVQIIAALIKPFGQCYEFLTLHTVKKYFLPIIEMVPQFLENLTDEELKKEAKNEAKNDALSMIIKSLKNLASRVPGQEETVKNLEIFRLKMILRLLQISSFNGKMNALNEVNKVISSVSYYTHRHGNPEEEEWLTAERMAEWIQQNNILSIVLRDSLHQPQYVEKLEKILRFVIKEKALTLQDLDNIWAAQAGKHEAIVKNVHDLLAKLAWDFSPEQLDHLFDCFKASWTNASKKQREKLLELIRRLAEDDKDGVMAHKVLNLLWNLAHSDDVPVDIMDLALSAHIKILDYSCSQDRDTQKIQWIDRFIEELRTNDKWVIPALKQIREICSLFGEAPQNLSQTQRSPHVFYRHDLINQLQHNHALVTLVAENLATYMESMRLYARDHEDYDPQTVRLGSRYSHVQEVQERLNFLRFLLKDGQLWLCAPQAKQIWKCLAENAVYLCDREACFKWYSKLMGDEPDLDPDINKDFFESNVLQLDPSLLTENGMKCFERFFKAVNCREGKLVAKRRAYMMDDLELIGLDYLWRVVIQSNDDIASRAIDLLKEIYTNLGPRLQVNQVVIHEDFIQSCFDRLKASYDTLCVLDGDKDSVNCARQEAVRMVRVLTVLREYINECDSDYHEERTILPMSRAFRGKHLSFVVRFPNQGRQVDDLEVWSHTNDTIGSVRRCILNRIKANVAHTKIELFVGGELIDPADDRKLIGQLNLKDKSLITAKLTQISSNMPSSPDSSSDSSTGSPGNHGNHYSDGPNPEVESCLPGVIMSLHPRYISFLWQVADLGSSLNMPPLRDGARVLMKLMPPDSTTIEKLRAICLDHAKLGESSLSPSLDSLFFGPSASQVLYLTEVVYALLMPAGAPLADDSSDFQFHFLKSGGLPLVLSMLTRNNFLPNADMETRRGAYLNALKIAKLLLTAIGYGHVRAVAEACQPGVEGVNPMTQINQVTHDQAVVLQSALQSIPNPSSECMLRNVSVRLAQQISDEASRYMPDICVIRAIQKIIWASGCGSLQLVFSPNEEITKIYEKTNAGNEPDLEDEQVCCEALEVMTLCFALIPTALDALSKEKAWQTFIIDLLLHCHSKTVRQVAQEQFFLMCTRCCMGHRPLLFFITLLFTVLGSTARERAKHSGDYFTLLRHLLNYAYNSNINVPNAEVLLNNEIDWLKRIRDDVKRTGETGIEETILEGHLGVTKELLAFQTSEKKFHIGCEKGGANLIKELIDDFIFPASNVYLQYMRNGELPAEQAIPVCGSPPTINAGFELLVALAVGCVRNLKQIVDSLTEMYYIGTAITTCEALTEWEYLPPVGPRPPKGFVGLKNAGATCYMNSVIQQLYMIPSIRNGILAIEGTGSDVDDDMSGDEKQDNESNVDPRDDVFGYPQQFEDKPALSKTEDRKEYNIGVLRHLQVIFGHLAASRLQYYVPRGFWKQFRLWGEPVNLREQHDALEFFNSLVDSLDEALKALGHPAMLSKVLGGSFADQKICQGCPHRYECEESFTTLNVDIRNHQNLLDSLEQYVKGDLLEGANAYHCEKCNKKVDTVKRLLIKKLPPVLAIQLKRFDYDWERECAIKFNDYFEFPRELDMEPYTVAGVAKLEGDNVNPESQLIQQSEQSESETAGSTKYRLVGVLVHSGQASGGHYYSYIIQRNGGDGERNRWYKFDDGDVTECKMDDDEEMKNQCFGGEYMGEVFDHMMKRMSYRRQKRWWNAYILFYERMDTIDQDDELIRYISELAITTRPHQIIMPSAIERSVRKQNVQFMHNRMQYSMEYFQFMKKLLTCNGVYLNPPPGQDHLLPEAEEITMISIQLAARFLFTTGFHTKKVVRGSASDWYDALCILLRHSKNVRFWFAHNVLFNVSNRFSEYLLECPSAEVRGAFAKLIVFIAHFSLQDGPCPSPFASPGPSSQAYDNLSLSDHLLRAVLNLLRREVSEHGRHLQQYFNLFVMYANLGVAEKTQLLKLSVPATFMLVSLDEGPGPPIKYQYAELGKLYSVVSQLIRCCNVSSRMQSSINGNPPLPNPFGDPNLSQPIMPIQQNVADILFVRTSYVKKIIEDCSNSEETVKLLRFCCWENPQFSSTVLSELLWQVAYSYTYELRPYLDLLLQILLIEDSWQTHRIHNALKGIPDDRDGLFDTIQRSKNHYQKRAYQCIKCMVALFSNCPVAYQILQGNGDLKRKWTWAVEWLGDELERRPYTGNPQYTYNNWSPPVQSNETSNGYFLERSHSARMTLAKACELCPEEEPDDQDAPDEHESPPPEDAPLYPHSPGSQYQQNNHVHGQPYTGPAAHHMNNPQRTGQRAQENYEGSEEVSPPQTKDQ
Procedure, shortened: as §1

UniProt O00487 = target: UniProt O00487
Sequence of UniProt O00487 (O00487 whole entry): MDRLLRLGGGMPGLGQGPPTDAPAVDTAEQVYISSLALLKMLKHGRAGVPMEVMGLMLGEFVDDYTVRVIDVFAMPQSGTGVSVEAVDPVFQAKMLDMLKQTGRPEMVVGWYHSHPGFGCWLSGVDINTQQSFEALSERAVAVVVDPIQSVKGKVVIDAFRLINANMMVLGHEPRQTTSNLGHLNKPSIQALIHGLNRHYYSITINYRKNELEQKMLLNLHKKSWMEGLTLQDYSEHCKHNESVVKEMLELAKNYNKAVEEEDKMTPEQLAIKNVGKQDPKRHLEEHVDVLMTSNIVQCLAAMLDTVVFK
Procedure, shortened: as §1

Measured: log2 ratio of Biotin-Ahx-Ub-VS probe labelling

Cl.O=C(CCl)N1CCN(Cc2ccccc2)CC1
inactive: USP42 0.128 | USP46 -0.101 | USP47 -0.389 | USP48 -0.499 | USP5 -0.052 | USP54 0.13 | USP7 -0.607 | USP8 -0.333 | USP9X -0.369 | UniProt O00487 -0.299

— the supplement of paper PMC11732987, “Enantioselective OTUD7B fragment discovery through chemoproteomics screening and high-throughput optimisation” (Communications Chemistry, 2025)
